Measurements taken from ChEMBL document CHEMBL3433997, “St. Jude Leishmania screening dataset” (2016).

How the values were obtained:
Format in all cases: functional
[1] = biological target: Solute carrier family 2, facilitated glucose transporter member 1 (Homo sapiens) (UniProt P11166); assay: ST_JUDE_LEISH: Cytotoxicity at 2uM final concentration against transgenic Leishmania Mexicana promastigotes LmGLUT1 that are glucose transport deficient and complemented with the human glucose transporter GLUT1. Activity is measured by DNA content using SYBR green in vitro
[2] = biological target: Hexose transporter 1 (Plasmodium falciparum) (UniProt O97467); assay: ST_JUDE_LEISH: Cytotoxicity at 2uM final concentration against transgenic Leishmania Mexicana promastigotes LmPfHT that are glucose transport deficient and complemented with the Plasmodium falciparum hexose transporter. Activity is measured by DNA content using SYBR green in vitro
[3] = biological target: Glucose transporter (Leishmania mexicana) (UniProt O61059); assay: ST_JUDE_LEISH: Cytotoxicity at 2uM final concentration against transgenic Leishmania Mexicana promastigotes LmGT2 that are glucose transport deficient and complemented with the L. Mexicana glucose transporter 2. Activity is measured by DNA content using SYBR green in vitro

Chain of Solute carrier family 2, facilitated glucose transporter member 1 (Homo sapiens) (P11166 whole entry): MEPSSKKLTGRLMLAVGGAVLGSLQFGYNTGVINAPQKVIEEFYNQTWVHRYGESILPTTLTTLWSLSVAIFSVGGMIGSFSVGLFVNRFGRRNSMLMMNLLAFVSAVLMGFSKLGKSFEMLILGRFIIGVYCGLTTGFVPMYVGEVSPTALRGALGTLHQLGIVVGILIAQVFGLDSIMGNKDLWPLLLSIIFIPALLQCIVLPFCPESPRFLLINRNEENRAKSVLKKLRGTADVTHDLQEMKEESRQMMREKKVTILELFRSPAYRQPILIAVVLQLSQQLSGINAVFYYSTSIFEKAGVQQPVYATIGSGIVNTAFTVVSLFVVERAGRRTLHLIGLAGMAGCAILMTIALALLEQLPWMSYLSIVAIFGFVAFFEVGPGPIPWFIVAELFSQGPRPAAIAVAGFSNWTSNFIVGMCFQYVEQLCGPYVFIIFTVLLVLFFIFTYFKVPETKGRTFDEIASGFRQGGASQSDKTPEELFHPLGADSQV

| Compound | inhibition [1] [%] | inhibition [2] [%] | inhibition [3] [%] |
| --- | --- | --- | --- |
| OCC1CCN(Cc2ccc(-c3ccc(-c4nc5cc(C(F)(F)F)ccc5[nH]4)cc3)cc2)CC1 | 5.9 | 8.94 | 3.07 |
| Cc1ccccc1C1CCN(C2CCC(NC(=O)c3cncc(-c4ccccc4)c3)CC2)CC1 (centres undefined) | 6.15 | 6.33 | 3.53 |
| CN(C)CCCOc1ccc(CN2CC[C@H](NC(=O)c3ccc(Cl)c(Cl)c3)C2)c2ccccc12 | -0.55 | 1.01 | 0.71 |
| O=C(C=Cc1ccc(Cl)c(Cl)c1)NCCCCCN1CCC(CCCNC(=O)c2ccc3c(c2)OCO3)CC1 | 4.5 | 4.24 | -3.71 |
| O=[N+]([O-])c1nc(Br)n(Cc2ccc(Cl)cc2)n1 | 3.1 | 3.81 | 4.39 |
| Nc1nc(N)c2c(ccc3[nH]c(-c4ccccc4Cl)nc32)n1 | 77.1 | 69.7 | 61.8 |
| CC(C)NC(=O)c1cccc(-c2cccc(OCCN3CCSCC3c3ccccc3)c2)c1 (centres undefined) | 10.4 | 9.35 | 8.53 |
| COc1ccccc1C(=O)C1CCCN(C(=O)c2ccccc2C(F)(F)F)C1 (centres undefined) | -0.79 | -0.77 | 9.65 |
| O=C(Nc1ccnc(N2CCCN(Cc3cccc(O)c3)CC2)c1)c1ccc(F)cc1 | 2.79 | 0.77 | 4.83 |
| CC1(C)N=C(N)N=C(N)N1OCc1cc2ccccc2cc1CON1C(N)=NC(N)=NC1(C)C | 1.9 | 1.86 | 0.5 |
| O=c1cc(NCCCNCc2cc3c(Cl)cc(Cl)cc3[nH]2)[nH]c2ccccc12 | -0.67 | -0.16 | -0.14 |
| Cc1cc(Nc2ccncc2)n2nc(C)c(-c3ccccc3Cl)c2n1 | 2.97 | 1.58 | 6.28 |
| CC[C@H](NC(=O)c1c(CN2CCC(N3CCCCC3)CC2)c(-c2ccccc2)nc2cc(O)ccc12)c1ccccc1 | -0.16 | -0.44 | 1.08 |
| Nc1nc(N)c2c(ccc3c2ccn3CCCCO)n1 | 5.49 | 7.01 | 6.28 |
| COc1ccc2nccc([C@@H](O)CN3CCC(NCc4ccc(OC)c(NC=O)c4)CC3)c2c1 | 3.28 | 4.05 | 2.18 |
| CC(C(=O)OCCOCn1cnc2c(=O)[nH]c(N)nc21)N(C)C(=O)OC(C)(C)C (centres undefined) | -2.44 | -1.51 | -3.59 |
| O=S(=O)(NC1CCCCN(Cc2ccccc2O)C1)c1ccc(C(F)(F)F)cc1 (centres undefined) | 1.87 | 4.93 | 0.86 |
| CC(C)[C@@H](C(=O)NCc1cccc(C(F)(F)F)c1)N1C(=O)CCC1C(=O)Nc1ccc([N+](=O)[O-])cc1 (some centres undefined) | 2.24 | 1.67 | 2.73 |
| Cc1ccc(-c2ccn(Cc3cccc(OCc4ccccc4)c3)n2)cn1.Cc1ccc(-c2ccnn2Cc2cccc(OCc3ccccc3)c2)cn1 | 2.15 | 1.4 | -0.57 |

| Compound | inhibition [1] [%] | inhibition [2] [%] | inhibition [3] [%] |
| --- | --- | --- | --- |
| COc1ccc(Nc2ncc3c(-c4cccc(NC(=O)Cc5ccc(O)cc5)c4)c[nH]c3n2)cc1OC | 9.41 | 5.77 | 8.19 |
| Cc1ccc2c(N/N=C/c3ccccc3[N+](=O)[O-])cc(C)nc2c1 | 2.06 | -5.28 | 1.01 |
| COc1ccc(CNCc2ccc(F)cc2)cc1-c1cccc(S(=O)(=O)NCCN2CCCC2)c1 | 0.82 | 0.14 | 1.01 |
| CCCN(CC1CC1)c1ncc(-c2cccc(CNCCC3CCCN3C)c2)cn1 (centres undefined) | 98.4 | 26.8 | 104 |
| CC(Sc1nc(-c2ccccc2)c(-c2ccccc2)o1)C(=O)NC1CC1 (centres undefined) | -2 | 1.75 | 0.3 |
| Cc1cccc2nc(-c3ccc(-c4ccc(CN5CCCC(O)C5)cc4)s3)[nH]c12 (centres undefined) | 6.59 | 7.2 | 3.86 |
| COc1ccc(CNCc2ccccc2)cc1-c1ccc(S(=O)(=O)NCCN2CCCC2)s1 | 1.43 | 2.19 | 4.5 |
| Nc1c2c(nc3ccc(NC(=O)c4ccc([N+](=O)[O-])cc4)cc13)CCCC2 | -1.93 | -0.82 | -1.11 |
| COc1nc2c(CCN3CC[C@H](NCc4cc(C#N)c5c(c4)CCO5)[C@H](O)C3)ccnc2cc1F | 8.01 | 8.15 | 0.58 |
| Cc1nc2nc(N)nc(N)c2c(C)c1Cc1ccc(Cl)cc1 | 33.4 | 43.3 | 28.7 |
| Cc1cc(OCCCN2CCCC2)ccc1NC(=O)COc1ccc(Cl)cc1C(=O)c1cc(C#N)cc(C(F)(F)F)c1 | 73 | 11.6 | 10.3 |
| COc1ccc2nccc([C@@H](O)CN3CCC(NC(=O)c4nc(Cl)c(Cl)c(N)c4Cl)CC3)c2c1 | -0.09 | -0.22 | 1.55 |
| CN(Cc1cccc(F)c1)C1CCCN(c2cc(NC(=O)c3ccccc3)ccn2)C1 (centres undefined) | 4.12 | 4.07 | 3.71 |
| CN1CCN(c2ccnc3ccc(NC(=O)Nc4ccc(Cl)c(Cl)c4)cc23)CC1 | 6.24 | 6.07 | 6.56 |
| Clc1nc2ccccn2c1C=Cc1ccc2ccccc2n1 | 2.64 | 3.43 | 2.76 |
| Cc1cc(-c2cccc(CNCCc3ccc(Cl)cc3)c2)cnc1N | 6.5 | 6.59 | 7.77 |
| O=C(NCCCCCN1CCC(c2c[nH]c3ccccc23)CC1)c1ccc(-c2cccnc2)cc1 | 1.86 | 0.85 | 1.15 |
| COc1ccc(C=Cc2ccc(-c3c(C)[nH]c(C)c(Cl)c3=O)cc2)cc1OC | -0.83 | -2.94 | 0.92 |
| COc1cc2c(cc1COc1ccccc1)CCN1Cc3cc(OC)c(OC)cc3CC21 (centres undefined) | 1.91 | 0.8 | -6.12 |
